Experimental data from the supplement of paper PMC10849652.
Targets with a hit are over-represented here; the source holds about 7,900 in all. About 0.6% of all pairs of compound and target were hits.

compound: O=C1NC(=O)C(c2cnc3ccccn23)=C1c1cn2c3c(cc(F)cc13)CN(C(=O)N1CCCCC1)CC2; experiment: log2 fold change, soluble protein after heating vs DMSO (PISA); higher = thermal stabilisation; K562 cells, 10 uM, 30 min; active = over 0.2 and 3.5 SD of the protein, either way, in both replicates (recomputed)
Summary of the method: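 K562 cells at 2×10^6 cells/mL were treated for 30 min with 10 μM compound, and aliquots were heated for 3 min over 48°C-58°C before pooling. Extraction used PBS with 0.5% NP-40 at 4°C, and soluble protein was the supernatant after 21,000xg for 90 min, measured by TMTpro 16plex LC-MS/MS with channel sums equalised. Thermal stability values, relative to control samples and from duplicates, are log2 fold changes.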

Sequence of UniProt Q96HJ9 (Q96HJ9 whole entry, looked up): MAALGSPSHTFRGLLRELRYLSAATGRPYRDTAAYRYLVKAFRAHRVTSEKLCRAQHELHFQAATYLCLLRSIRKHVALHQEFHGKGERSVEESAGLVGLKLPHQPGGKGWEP
Sequence of UniProt O43524 (O43524 whole entry, looked up): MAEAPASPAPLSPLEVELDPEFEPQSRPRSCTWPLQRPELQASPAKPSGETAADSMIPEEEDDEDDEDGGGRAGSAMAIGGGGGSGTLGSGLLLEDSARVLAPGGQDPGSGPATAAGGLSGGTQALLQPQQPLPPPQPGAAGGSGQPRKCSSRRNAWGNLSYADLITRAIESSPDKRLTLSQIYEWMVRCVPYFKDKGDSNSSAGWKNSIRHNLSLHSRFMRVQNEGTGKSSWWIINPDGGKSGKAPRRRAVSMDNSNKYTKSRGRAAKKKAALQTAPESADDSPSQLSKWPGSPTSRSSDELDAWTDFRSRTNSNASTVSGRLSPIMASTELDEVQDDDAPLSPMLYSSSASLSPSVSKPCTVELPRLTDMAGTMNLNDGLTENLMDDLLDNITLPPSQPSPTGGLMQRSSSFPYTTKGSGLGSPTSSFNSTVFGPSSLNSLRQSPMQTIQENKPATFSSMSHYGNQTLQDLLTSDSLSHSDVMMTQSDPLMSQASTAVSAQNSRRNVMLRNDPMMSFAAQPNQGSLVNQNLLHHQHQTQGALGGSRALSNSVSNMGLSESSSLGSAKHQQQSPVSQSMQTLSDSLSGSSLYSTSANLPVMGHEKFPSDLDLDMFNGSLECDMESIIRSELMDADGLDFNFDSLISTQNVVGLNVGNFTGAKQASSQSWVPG
Sequence of UniProt O14526 (O14526 whole entry, looked up): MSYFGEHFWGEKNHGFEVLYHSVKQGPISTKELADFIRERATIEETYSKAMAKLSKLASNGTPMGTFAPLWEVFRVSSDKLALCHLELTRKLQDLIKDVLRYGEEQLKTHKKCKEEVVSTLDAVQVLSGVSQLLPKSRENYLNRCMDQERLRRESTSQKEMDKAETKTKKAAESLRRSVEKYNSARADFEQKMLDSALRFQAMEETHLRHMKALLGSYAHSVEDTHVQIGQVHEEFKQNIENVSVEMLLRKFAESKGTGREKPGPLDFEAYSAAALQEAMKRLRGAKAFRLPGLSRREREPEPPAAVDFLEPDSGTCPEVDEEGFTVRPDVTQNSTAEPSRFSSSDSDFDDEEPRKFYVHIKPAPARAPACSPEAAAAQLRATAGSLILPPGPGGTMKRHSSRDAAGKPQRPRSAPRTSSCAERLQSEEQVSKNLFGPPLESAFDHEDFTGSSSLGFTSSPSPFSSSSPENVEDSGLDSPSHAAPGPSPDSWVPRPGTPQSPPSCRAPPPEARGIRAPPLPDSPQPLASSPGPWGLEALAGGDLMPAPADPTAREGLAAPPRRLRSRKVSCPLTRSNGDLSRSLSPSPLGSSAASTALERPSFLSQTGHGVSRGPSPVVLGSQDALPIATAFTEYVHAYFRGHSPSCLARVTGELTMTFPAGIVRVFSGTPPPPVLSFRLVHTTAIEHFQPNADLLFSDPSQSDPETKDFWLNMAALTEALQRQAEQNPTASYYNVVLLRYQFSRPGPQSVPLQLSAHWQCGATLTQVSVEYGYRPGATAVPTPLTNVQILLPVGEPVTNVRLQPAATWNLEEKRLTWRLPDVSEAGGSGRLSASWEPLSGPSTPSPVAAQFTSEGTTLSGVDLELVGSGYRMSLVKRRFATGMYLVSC
Sequence of UniProt Q16774 (Q16774 whole entry, looked up): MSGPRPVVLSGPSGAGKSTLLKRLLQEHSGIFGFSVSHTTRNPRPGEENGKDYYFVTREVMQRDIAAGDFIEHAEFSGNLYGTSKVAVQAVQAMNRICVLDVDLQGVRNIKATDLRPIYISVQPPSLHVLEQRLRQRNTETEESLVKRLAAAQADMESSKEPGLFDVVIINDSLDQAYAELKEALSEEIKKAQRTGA
Sequence of UniProt Q86VS8 (Q86VS8 whole entry, looked up): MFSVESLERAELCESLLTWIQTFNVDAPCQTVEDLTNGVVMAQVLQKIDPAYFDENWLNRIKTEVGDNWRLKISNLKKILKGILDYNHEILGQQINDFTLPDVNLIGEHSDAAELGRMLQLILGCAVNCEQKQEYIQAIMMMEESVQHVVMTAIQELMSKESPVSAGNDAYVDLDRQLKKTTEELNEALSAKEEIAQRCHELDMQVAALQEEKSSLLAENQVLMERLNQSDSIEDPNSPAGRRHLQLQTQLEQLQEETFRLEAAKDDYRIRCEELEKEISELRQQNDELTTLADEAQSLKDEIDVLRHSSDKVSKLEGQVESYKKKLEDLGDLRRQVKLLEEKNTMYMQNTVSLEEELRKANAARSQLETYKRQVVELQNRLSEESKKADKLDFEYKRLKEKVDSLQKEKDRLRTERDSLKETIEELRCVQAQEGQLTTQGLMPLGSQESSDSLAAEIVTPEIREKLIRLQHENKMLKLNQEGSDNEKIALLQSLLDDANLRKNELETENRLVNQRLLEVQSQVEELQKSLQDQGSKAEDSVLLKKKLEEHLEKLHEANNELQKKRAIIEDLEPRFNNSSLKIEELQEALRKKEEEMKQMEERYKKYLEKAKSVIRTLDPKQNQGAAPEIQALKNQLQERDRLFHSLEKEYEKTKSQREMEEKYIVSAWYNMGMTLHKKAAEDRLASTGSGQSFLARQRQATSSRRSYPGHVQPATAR
Sequence of UniProt Q86UX7 (Q86UX7 whole entry, looked up): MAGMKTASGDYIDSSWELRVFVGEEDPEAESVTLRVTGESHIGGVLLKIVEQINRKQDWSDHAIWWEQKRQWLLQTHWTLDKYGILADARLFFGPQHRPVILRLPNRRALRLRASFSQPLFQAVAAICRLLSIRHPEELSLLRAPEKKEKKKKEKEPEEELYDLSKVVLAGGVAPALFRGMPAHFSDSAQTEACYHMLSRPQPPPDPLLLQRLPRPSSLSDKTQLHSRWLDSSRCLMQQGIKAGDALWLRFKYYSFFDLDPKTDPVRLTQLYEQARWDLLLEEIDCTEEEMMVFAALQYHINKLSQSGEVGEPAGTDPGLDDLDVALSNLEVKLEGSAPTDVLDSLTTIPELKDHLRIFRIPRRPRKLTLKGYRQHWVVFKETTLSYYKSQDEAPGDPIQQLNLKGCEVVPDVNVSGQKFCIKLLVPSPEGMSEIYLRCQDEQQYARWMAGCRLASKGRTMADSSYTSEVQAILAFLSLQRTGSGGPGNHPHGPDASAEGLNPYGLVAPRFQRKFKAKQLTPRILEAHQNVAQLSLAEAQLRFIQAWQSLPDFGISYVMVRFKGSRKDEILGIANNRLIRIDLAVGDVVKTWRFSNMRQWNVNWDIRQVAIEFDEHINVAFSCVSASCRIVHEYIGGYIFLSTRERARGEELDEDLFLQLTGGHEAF
Sequence of UniProt Q9H0R4 (Q9H0R4 whole entry, looked up): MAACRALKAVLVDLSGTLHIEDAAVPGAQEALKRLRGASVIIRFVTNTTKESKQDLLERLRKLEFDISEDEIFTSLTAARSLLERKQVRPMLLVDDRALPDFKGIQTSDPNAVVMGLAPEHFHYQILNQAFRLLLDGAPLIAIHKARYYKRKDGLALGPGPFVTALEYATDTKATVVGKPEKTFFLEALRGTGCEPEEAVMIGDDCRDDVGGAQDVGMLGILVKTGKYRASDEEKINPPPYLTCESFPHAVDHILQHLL
Sequence of UniProt Q7Z4H3 (Q7Z4H3 whole entry, looked up): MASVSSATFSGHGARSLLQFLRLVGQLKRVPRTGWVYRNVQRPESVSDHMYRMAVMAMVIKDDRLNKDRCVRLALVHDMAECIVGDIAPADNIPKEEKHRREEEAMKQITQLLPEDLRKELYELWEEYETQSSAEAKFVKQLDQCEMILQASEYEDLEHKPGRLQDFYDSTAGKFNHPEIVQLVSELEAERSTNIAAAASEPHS
Sequence of UniProt P0C0S5 (P0C0S5 whole entry, looked up): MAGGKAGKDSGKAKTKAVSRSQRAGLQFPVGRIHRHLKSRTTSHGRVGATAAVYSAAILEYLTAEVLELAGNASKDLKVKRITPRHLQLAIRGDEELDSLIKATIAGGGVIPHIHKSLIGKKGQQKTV
Sequence of UniProt P50213 (P50213 whole entry, looked up): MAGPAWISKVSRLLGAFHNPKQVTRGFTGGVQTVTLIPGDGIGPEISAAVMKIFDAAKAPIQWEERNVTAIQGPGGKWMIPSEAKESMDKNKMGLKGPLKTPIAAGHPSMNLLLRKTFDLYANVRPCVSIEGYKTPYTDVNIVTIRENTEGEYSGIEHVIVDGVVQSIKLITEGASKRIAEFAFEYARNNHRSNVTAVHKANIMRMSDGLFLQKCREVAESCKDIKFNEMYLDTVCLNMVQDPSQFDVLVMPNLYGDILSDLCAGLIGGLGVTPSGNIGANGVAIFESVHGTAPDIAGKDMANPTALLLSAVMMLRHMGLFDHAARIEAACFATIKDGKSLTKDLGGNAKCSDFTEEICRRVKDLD
Sequence of UniProt O43824 (O43824 whole entry, looked up): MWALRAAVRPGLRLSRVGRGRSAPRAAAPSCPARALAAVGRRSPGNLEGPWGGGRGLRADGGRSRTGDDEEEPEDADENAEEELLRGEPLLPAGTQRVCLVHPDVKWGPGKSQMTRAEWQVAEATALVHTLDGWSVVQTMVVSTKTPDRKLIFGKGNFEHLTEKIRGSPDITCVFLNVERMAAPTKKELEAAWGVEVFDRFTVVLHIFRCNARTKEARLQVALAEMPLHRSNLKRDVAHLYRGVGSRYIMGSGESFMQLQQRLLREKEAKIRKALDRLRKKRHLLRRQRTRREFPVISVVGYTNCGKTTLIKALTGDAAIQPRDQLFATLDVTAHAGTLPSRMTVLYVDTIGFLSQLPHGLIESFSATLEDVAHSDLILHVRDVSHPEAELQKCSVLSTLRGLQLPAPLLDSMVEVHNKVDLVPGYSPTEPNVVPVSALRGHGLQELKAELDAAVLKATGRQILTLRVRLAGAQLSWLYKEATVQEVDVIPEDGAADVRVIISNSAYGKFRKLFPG
Sequence of UniProt Q01628 (Q01628 whole entry, looked up): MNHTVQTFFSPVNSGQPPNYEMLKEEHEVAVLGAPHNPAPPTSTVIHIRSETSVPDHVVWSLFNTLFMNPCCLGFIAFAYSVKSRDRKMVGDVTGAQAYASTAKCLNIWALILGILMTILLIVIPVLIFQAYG

Target	log2 fold change
FHOD1 (UniProt Q9Y613)	0.23 (inactive)
GPD1 (UniProt P21695)	-0.157 (inactive)
GUK1 isoform 2 (UniProt Q16774)	-0.094 (inactive)
H2AZ1 (UniProt P0C0S5)	0.086 (inactive)
GABARAPL2 (UniProt P60520)	-0.048 (inactive)
HLTF (UniProt Q14527)	-0.073 (inactive)
FMC1 (UniProt Q96HJ9)	-0.012 (inactive)
GALNT11 (UniProt Q8NCW6)	-0.021 (inactive)
HMOX2 (UniProt P30519)	0.013 (inactive)
GUSB (UniProt P08236)	0.057 (inactive)
FBXO3 (UniProt Q9UK99)	0.001 (inactive)
FCHO1 (UniProt O14526)	-0.102 (inactive)
GHDC (UniProt Q8N2G8)	-0.045 (inactive)
GLUL (UniProt P15104)	-0.012 (inactive)
HNRNPK isoform 2 (UniProt P61978)	-0.137 (inactive)
HOOK3 (UniProt Q86VS8)	-0.049 (inactive)
GLRX3 (UniProt O76003)	-0.094 (inactive)
HIST2H3A (UniProt Q71DI3)	0.07 (inactive)

Target	log2 fold change
GLS (UniProt O94925)	-0.193 (inactive)
IDH3A (UniProt P50213)	-0.021 (inactive)
HDDC2 (UniProt Q7Z4H3)	0.029 (inactive)
GTF3C4 (UniProt Q9UKN8)	-0.013 (inactive)
IFI30 (UniProt P13284)	0.128 (inactive)
FOXO3 (UniProt O43524)	-0.046 (inactive)
GOPC (UniProt Q9HD26)	0.265 (inactive)
GPX4 (UniProt P36969)	-0.006 (inactive)
FUT8 (UniProt Q9BYC5)	-0.146 (inactive)
HADHA (UniProt P40939)	1.01 (active)
GAGE12F (UniProt P0CL80)	0.021 (inactive)
GTPBP6 (UniProt O43824)	0.086 (inactive)
GCDH (UniProt Q92947)	-0.019 (inactive)
IFITM3 (UniProt Q01628)	0.072 (inactive)
FIS1 (UniProt Q9Y3D6)	-0.03 (inactive)
FERMT3 (UniProt Q86UX7)	-0.048 (inactive)
HDHD2 (UniProt Q9H0R4)	0.131 (inactive)
